Assay results published in PubChem BioAssay (NCI).
The panel holds about 79,000 compounds, 15% with a hit somewhere; the sample as a whole holds those more often. A number with no mark means an inactive call. Activity calls are given as the source filed them. Cut-off read from the data, not from the text of the source: active = growth inhibition above about 70%; inactive = the rest.

Experiment: NCI Yeast Anticancer Drug Screen. Data for the sgs1 mgt1 strain (AID 161);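 note: 0% = growth of cultures given vehicle only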
Conditions: S. cerevisiae sgs1 mgt1 strain, at 5.0 µM (retest, dose inferred, filed as 0.5), hits give high values
How it was run: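 Growth of a repair-deficient yeast mutant was monitored after compound treatment and expressed as inhibition relative to vehicle-treated cultures.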

Row | Structure (SMILES) | growth inhibition
1 | COc1cccc2c1C(=O)c1c(O)c3c(c(O)c1C2=O)C[C@@](O)(C(C)=O)C[C@@H]3OC1CC(O)C(O)C(C)O1 (stereo partly specified) | 25%
2 | COc1cccc2c1C(=O)c1c(O)c3c(c(O)c1C2=O)C[C@@](O)(C(C)=O)C[C@@H]3OC1CC(N(C)C)C(O)C(C)O1 (stereo partly specified) | 99% (active)
3 | C[N+]1(C)CCC(c2ccccc2)(c2ccccc2)C(=O)C1 | -8%
4 | CC[C@@]1(OC(=O)C(N)CCCCN)C(=O)OCc2c1cc1n(c2=O)Cc2cc3ccccc3nc2-1 (stereo partly specified) | 18%
5 | CCN(CCO)CCNc1ccc(C)c2sc3ccccc3c(=O)c12 | 9%
6 | NC(=O)SCC(=O)NNc1ccccc1 | 5%
7 | CCN(CC)c1ccc(C(=C2C=CC(=[N+](CC)CC)C=C2)c2ccc(N(CC)CC)cc2)cc1 | 98% (active)
8 | Nc1ncnc2c(C3OC(CO)C(O)C3O)scc12 (stereo unspecified) | 7%
9 | Nc1ccc(Cn2ccc3c4c(N)nc(N)nc4ccc32)cc1 | 7%
10 | Cc1n(CC(C)C)c2c([n+]1C)C(=O)c1ccccc1C2=O | 44%
11 | c1ccc(Cc2cc3ccccc3c3ccccc23)cc1 | 2%
12 | Nc1nc(N)c2c(Cl)c(CNc3ccc(Cl)c(Cl)c3)ccc2n1 | 81% (active)
13 | C=C1CC2(CC(c3ccccc3OC)OC(c3ccccc3OC)C2)OC1=O (stereo unspecified) | 26%
14 | O=[N+]([O-])c1c(Cl)nc2ccccn12 | 2%
15 | C/C(=N\NC(=S)N1CCN(c2ccccn2)CC1)c1nccs1 | 43%
16 | Clc1nc(Cl)c(Cl)c(Cl)n1 | 5%
17 | COc1ccc(COc2ccc(C(=O)CCN3CCOCC3)cc2)cc1 | 61%
18 | O/N=C/c1cc(I)c(O)c(I)c1 | 99% (active)
19 | COC1OC2COC(c3ccccc3)OC2C(O)C1OS(=O)(=O)c1ccc(C)cc1 (stereo unspecified) | -7%

Row | Structure (SMILES) | growth inhibition
20 | C=C1CC2(CC(c3ccccc3C)OC(c3ccccc3C)C2)OC1=O (stereo unspecified) | 76% (active)
21 | Cc1ccc2c(c1)C1(C)OC(C=CC1=O)O2 (stereo unspecified) | 91% (active)
22 | COc1cc(OC)c(OC)cc1/C=C\c1ccnc2ccccc12 | 10%
23 | Cc1n(Cc2ccccc2)c2c([n+]1C)C(=O)c1ccccc1C2=O | 55%
24 | O=[N+]([O-])c1cc2c(cc1S(=O)(=O)O)C1C(C3C2C2(Cl)C(Cl)=C(Cl)C3(Cl)C2(Cl)Cl)C2(Cl)C(Cl)=C(Cl)C1(Cl)C2(Cl)Cl (stereo unspecified) | 22%
25 | CCOC(=O)Nc1c(C)cc(C)c(Br)c1C | 1%
26 | COc1cc2c(c(OC)c1OC)-c1ccc(SC)c(=O)cc1C(NC(=O)c1ccccc1)CC2 (stereo unspecified) | 5%
27 | CCCCCCCCCCS(=O)CC(CO)NC(=O)/C=C/c1c(C)[nH]c(=O)[nH]c1=O (stereo unspecified) | 68%
28 | C/C(N=NC(=S)N1CCCCCC1)=C1\C=CC=CN1O | 14%
29 | Cc1cc(NCCCCCCCNc2cc(C)nc3cc([N+](=O)[O-])ccc23)c2ccc([N+](=O)[O-])cc2n1 | 5%
30 | CC1CC[P+](c2ccccc2)(c2ccccc2)c2c1ccc1ccccc21 (stereo unspecified) | 81% (active)
31 | O=C1C(Cl)=C(N2CCN(C3=C(Cl)C(=O)c4ccccc4C3=O)CC2)C(=O)c2ccccc21 | 44%
32 | CCN1CCC(O)(c2ccc(Oc3ccccc3)cc2)C(C(=O)c2ccc(Oc3ccccc3)cc2)C1 (stereo unspecified) | 23%
33 | Cc1ccc(NCCN(C)C)c2c(=O)c3cc(O)ccc3sc12 | 10%
34 | COc1ccc2nc(C)cc(NCCCCCCCCCNc3cc(C)nc4ccc(OC)cc34)c2c1 | -2%
35 | Cc1n(-c2ccccc2)c2c([n+]1Cc1ccc([N+](=O)[O-])cc1)C(=O)c1ccccc1C2=O | -10%
36 | CC1(O)Cc2c(O)c3c(c(O)c2CC1O)C(=O)C=CC3=O (stereo unspecified) | 4%
37 | c1ccc(C2=NC(c3ccccc3)=NS(S3=NC(c4ccccc4)=NC(c4ccccc4)=N3)=N2)cc1 (stereo unspecified) | 20%
38 | CC[C@](O)(CC(=O)O[C@H]1C(=O)O[C@@H]2C[C@H]3C(C)=CC(=O)[C@@H](O)[C@]3(C)[C@H]3[C@@]4(O)OC[C@]32[C@@H]1[C@@H](C)[C@H]4O)C(C)C | 57%

Same assay, conditions: S. cerevisiae sgs1 mgt1 strain, at 50.0 µM (retest, dose inferred, filed as 5.0), hits give high values

Row | Structure (SMILES) | growth inhibition
39 | COc1cccc2c1C(=O)c1c(O)c3c(c(O)c1C2=O)C[C@@](O)(C(C)=O)C[C@@H]3OC1CC(O)C(O)C(C)O1 (stereo partly specified) | 94% (active)
40 | COc1cccc2c1C(=O)c1c(O)c3c(c(O)c1C2=O)C[C@@](O)(C(C)=O)C[C@@H]3OC1CC(N(C)C)C(O)C(C)O1 (stereo partly specified) | 99% (active)
41 | C[N+]1(C)CCC(c2ccccc2)(c2ccccc2)C(=O)C1 | -2%
42 | CC[C@@]1(OC(=O)C(N)CCCCN)C(=O)OCc2c1cc1n(c2=O)Cc2cc3ccccc3nc2-1 (stereo partly specified) | -11%
43 | CCN(CCO)CCNc1ccc(C)c2sc3ccccc3c(=O)c12 | 98% (active)
44 | NC(=O)SCC(=O)NNc1ccccc1 | 41%
45 | CCN(CC)c1ccc(C(=C2C=CC(=[N+](CC)CC)C=C2)c2ccc(N(CC)CC)cc2)cc1 | 92% (active)
46 | Nc1ncnc2c(C3OC(CO)C(O)C3O)scc12 (stereo unspecified) | 42%
47 | Nc1ccc(Cn2ccc3c4c(N)nc(N)nc4ccc32)cc1 | 88% (active)
48 | Cc1n(CC(C)C)c2c([n+]1C)C(=O)c1ccccc1C2=O | 99% (active)
49 | c1ccc(Cc2cc3ccccc3c3ccccc23)cc1 | -3%
50 | Nc1nc(N)c2c(Cl)c(CNc3ccc(Cl)c(Cl)c3)ccc2n1 | 98% (active)
51 | C=C1CC2(CC(c3ccccc3OC)OC(c3ccccc3OC)C2)OC1=O (stereo unspecified) | 70% (active)
52 | O=[N+]([O-])c1c(Cl)nc2ccccn12 | 27%
53 | C/C(=N\NC(=S)N1CCN(c2ccccn2)CC1)c1nccs1 | 99% (active)
54 | Clc1nc(Cl)c(Cl)c(Cl)n1 | 98% (active)
55 | COc1ccc(COc2ccc(C(=O)CCN3CCOCC3)cc2)cc1 | 87% (active)
56 | O/N=C/c1cc(I)c(O)c(I)c1 | 99% (active)
57 | COC1OC2COC(c3ccccc3)OC2C(O)C1OS(=O)(=O)c1ccc(C)cc1 (stereo unspecified) | 46%

Row | Structure (SMILES) | growth inhibition
58 | C=C1CC2(CC(c3ccccc3C)OC(c3ccccc3C)C2)OC1=O (stereo unspecified) | 83% (active)
59 | Cc1ccc2c(c1)C1(C)OC(C=CC1=O)O2 (stereo unspecified) | 100% (active)
60 | COc1cc(OC)c(OC)cc1/C=C\c1ccnc2ccccc12 | 88% (active)
61 | Cc1n(Cc2ccccc2)c2c([n+]1C)C(=O)c1ccccc1C2=O | 98% (active)
62 | O=[N+]([O-])c1cc2c(cc1S(=O)(=O)O)C1C(C3C2C2(Cl)C(Cl)=C(Cl)C3(Cl)C2(Cl)Cl)C2(Cl)C(Cl)=C(Cl)C1(Cl)C2(Cl)Cl (stereo unspecified) | 41%
63 | CCOC(=O)Nc1c(C)cc(C)c(Br)c1C | 12%
64 | COc1cc2c(c(OC)c1OC)-c1ccc(SC)c(=O)cc1C(NC(=O)c1ccccc1)CC2 (stereo unspecified) | 81% (active)
65 | CCCCCCCCCCS(=O)CC(CO)NC(=O)/C=C/c1c(C)[nH]c(=O)[nH]c1=O (stereo unspecified) | 98% (active)
66 | C/C(N=NC(=S)N1CCCCCC1)=C1\C=CC=CN1O | 27%
67 | Cc1cc(NCCCCCCCNc2cc(C)nc3cc([N+](=O)[O-])ccc23)c2ccc([N+](=O)[O-])cc2n1 | 90% (active)
68 | CC1CC[P+](c2ccccc2)(c2ccccc2)c2c1ccc1ccccc21 (stereo unspecified) | 98% (active)
69 | O=C1C(Cl)=C(N2CCN(C3=C(Cl)C(=O)c4ccccc4C3=O)CC2)C(=O)c2ccccc21 | 99% (active)
70 | CCN1CCC(O)(c2ccc(Oc3ccccc3)cc2)C(C(=O)c2ccc(Oc3ccccc3)cc2)C1 (stereo unspecified) | 28%
71 | Cc1ccc(NCCN(C)C)c2c(=O)c3cc(O)ccc3sc12 | 99% (active)
72 | COc1ccc2nc(C)cc(NCCCCCCCCCNc3cc(C)nc4ccc(OC)cc34)c2c1 | 96% (active)
73 | Cc1n(-c2ccccc2)c2c([n+]1Cc1ccc([N+](=O)[O-])cc1)C(=O)c1ccccc1C2=O | 98% (active)
74 | CC1(O)Cc2c(O)c3c(c(O)c2CC1O)C(=O)C=CC3=O (stereo unspecified) | 43%
75 | c1ccc(C2=NC(c3ccccc3)=NS(S3=NC(c4ccccc4)=NC(c4ccccc4)=N3)=N2)cc1 (stereo unspecified) | 98% (active)
76 | CC[C@](O)(CC(=O)O[C@H]1C(=O)O[C@@H]2C[C@H]3C(C)=CC(=O)[C@@H](O)[C@]3(C)[C@H]3[C@@]4(O)OC[C@]32[C@@H]1[C@@H](C)[C@H]4O)C(C)C | 98% (active)
